According to PubChem BioAssay (EPA / NIEHS):
Results filed as inconclusive are left out. Active and inactive are the calls of the source. Rule for the calls: active = hit-call score of the fitted dose curve at least 0.9, where 1 is the maximum; inconclusive = response in the unintended direction; inactive = score below 0.9.

These compounds were tested on ABC Transporter (ABCB1), ABCB1 (gene 5243) (assay: CLD_ABCB1_6hr: CellzDirect (CLD) Gene Expression Assay for ABC Transporter (ABCB1) at 6 hours (AID 2283659);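 note: hits raise ABCB1 transcript above the DMSO vehicle baseline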).
Description: CLD_6hr is a cell-based, multiplexed-readout assay that uses hepatocyte, a human liver primary cell, with measurements taken at 6 hours after chemical dosing in a 96-well plate.CLD_ABCB1_6hr is one of 16 assay component(s) measured or calculated from the CLD_6hr assay. It is designed to make measurements of mRNA induction, a form of inducible reporter, as detected with chemiluminescence signals by Quantitative Nuclease Protection Assay (qNPA) technology.Data from the assay component CLD_ABCB1_6hr was analyzed at the endpoint, CLD_ABCB1_6hr, in the positive analysis fitting direction relative to DMSO as the negative control and baseline of activity. Using a type of inducible reporter, gain-of-signal activity can be used to understand changes in the reporter gene as they relate to the gene ABCB1. Furthermore, this assay endpoint can be referred to as a primary readout. To generalize the intended target to other relatable targets, this assay endpoint is annotated to the transporter intended target family, where subfamily is ABC transporter.
Human hepatocyte cultures were treated daily for two consecutive days with fresh dosing solutions containing appropriate concentrations of the 320 ToxCast chemicals (chemical identities were blinded to CellzDirect and other ToxCast collaborators), vehicle control (0.2% DMSO), and positive control inducers as summarized in Table 1. Due to the large number of treatment groups and chemicals examined, the ToxCast chemicals were divided into two groups (spanning two independent cultures of hepatocytes from separate donor preparations (Hu778: ToxCast plates 1 and 2; Hu776: ToxCast plates 3 and 4). Each preparation of human hepatocyte cultures was treated with respective vehicle control, medium only control, set of six positive controls/reference chemicals for the five hepatic receptor pathways, and a subset of eight of the ToxCast chemicals (indoxacarb, pyrithiobac-sodium, norflurazon, cyhalofop-butyl, methomyl, thiram, acetochlor, and propiconazole). These replicate data, coupled with internal replicates designed within the blinded ToxCast chemical library, provided additional data to evaluate interindividual differences between hepatocyte preparations and their potential impact on chemical profiles.Cell morphology and integrity were evaluated using phase-contrast microscopy as an indicator of hepatocyte cell health (Tyson & Green, 1987). Cultures for each treatment group (i.e., media, vehicle [0.2% DMSO], positive control inducers [multiple concentrations], and the ToxCast chemicals [multiple concentrations]) were observed and cell morphology was assessed relative to vehicle control cultures at each harvest time point (0, 6, 24, or 48 h). […] Images were evaluated at the conclusion of the study to assess changes in cell integrity and account for the effects of chemical exposure on uncharacteristic changes in concentration-dependent gene expression profiles. The results from these determinations of apparent cytotoxicity were annotated (yes/no) alongside the corresponding qNPA data for reference.At the conclusion of each treatment period, hepatocyte cultures (96-well) were washed with 1 volume of HBSS, lysed by addition of 25 ul ArrayPlate lysis buffer (HTG, Tucson, AZ), and 70 ul/well of Denaturation Oil, denatured by incubation at 95C for 10 min, and frozen at approximately -70C until analysis by nuclease protection assay (qNPA) (Roberts et al., 2007). For qNPA analysis, cell lysates were thawed at 50C for approximately 30 min, qNPA probes were added, and samples were incubated at 95C for 10 min to begin the detection process by denaturing the target RNA, dissociating the duplexes and secondary structure hybridization. At the conclusion of the hybridization period, S1 nuclease reagent was added to each sample to digest all nonprotected nucleotides at 50C for 60-90 min. […]

Structure (SMILES)	outcome
C=CCOC(Cn1ccnc1)c1ccc(Cl)cc1Cl (stereo not given)	inactive
CCC(C)OC(=O)N1CCCCC1CCO (stereo not given)	inactive
CCNc1nc(N)nc(Cl)n1	inactive
COCCO	inactive
CCCOC(=O)NCCCN(C)C	inactive
CC(C)(C)[C@@H](O)[C@@H](Cc1ccc(Cl)cc1)n1cncn1	inactive
COC(=O)c1ccccc1C(=O)O	inactive
CCN(CC)C(=O)c1cccc(C)c1	inactive
CCOC(=O)C(C)Oc1ccc(Oc2nc3ccc(Cl)cc3o2)cc1 (stereo not given)	inactive
COc1nc(C)nc(NC(=O)NS(=O)(=O)c2ccccc2OCCCl)n1	inactive
CCOC(=O)NCCOc1ccc(Oc2ccccc2)cc1	inactive
S=C(S)NCCNC(=S)S.[Mn+2].[S-]C([S-])=NCCN=C([S-])[S-].[Zn+2]	inactive
CCC(O)=C1C(=O)CC(C(=O)O)CC1=O (stereo not given)	inactive
CC(C)(c1ccc(O)cc1)c1ccc(O)cc1	inactive
N#CSCSc1nc2ccccc2s1	inactive
COC(=O)c1ccc(I)cc1S(=O)(=O)NC(=O)Nc1nc(C)nc(OC)n1	inactive
O=C(Nc1ccc([N+](=O)[O-])cc1Cl)c1cc(Cl)ccc1O	inactive
CCCOC(=O)c1ccc(C(=O)OCCC)nc1	inactive

Structure (SMILES)	outcome
CCCCCOC(=O)COc1cc(N2C(=O)C3=C(CCCC3)C2=O)c(F)cc1Cl	inactive
CCOC(=O)[C@H](C)Oc1ccc(Oc2nc3ccc(Cl)cc3o2)cc1	inactive
Oc1ccc(C(c2ccc(O)cc2)C(Cl)(Cl)Cl)cc1	inactive
COC(=O)c1ccc(CNS(C)(=O)=O)cc1S(=O)(=O)NC(=O)Nc1nc(OC)cc(OC)n1	inactive
CCCCCCC(C)OC(=O)COc1nc(F)c(Cl)c(N)c1Cl (stereo not given)	inactive
CCCCC(CC)CN1C(=O)C2C3C=CC(C3)C2C1=O (stereo not given)	inactive
CN(C)C(=O)Nc1ccc(Cl)c(Cl)c1	inactive
CCCN(CCC)C(=O)SCC	inactive
CCCCOC(=O)[C@@H](C)Oc1ccc(Oc2ccc(C(F)(F)F)cn2)cc1	inactive
CCOC(=O)COc1cc(-n2ncc(C(F)(F)F)c(C)c2=O)c(F)cc1Cl	inactive
CCCCC(CC)COC(=O)c1ccccc1C(=O)O (stereo not given)	inactive
CSC(=O)c1cccc2nnsc12	inactive
C#CCOC(=O)[C@@H](C)Oc1ccc(Oc2ncc(Cl)cc2F)cc1	inactive
COc1c(Cl)ccc(Cl)c1C(=O)O	inactive
c1ccc2[nH]c(-c3cscn3)nc2c1	inactive
CCCN(CCC)c1c([N+](=O)[O-])cc(C(F)(F)F)c(N)c1[N+](=O)[O-]	inactive
COC(=O)CSc1cc(N=c2sc(=O)n3n2CCCC3)c(F)cc1Cl	inactive
